Reference: PubChem BioAssay (NCATS)
Records with an inconclusive call do not appear. A call without a number means that no potency is given here. Unmarked numbers belong to inactive results. Active and inactive are the calls of the source. The call rests on the fitted dose curve; in most records, active means well fitted curve in the direction sought with a large enough effect; inconclusive means small, poorly fitted or top-dose-only effect, or another doubt; inactive means no such curve, though single readings can be large; an effect the other way counts as inactive or inconclusive. Numbered stars: 1 amine (or outer) side, 2 acyl side, 3 side chain; on linkers, the order of the positions; unused ones are H or OH. Bridge positions count the residues as written; N and C are the ends. Peptide text beside a SMILES is read from it. X4 = O=C(CCC[*:2])[*:1]

Columns and labels:
[1] = molecular target: Aldehyde dehydrogenase, mitochondrial (Homo sapiens) (UniProt P05091); assay: qHTS for Inhibitors of the Aldehyde Dehydrogenase Family (ALDH2) Primary screen (AID 2061308); further: nearly all actives have a fitted effect of over 55% in size
[2] = molecular target: Retinaldehyde dehydrogenase 3 (Homo sapiens) (UniProt P47895); assay: qHTS for Inhibitors of the Aldehyde Dehydrogenase Family (ALDH1A3) Validation screen (AID 2061312); further: nearly all actives have a fitted effect of over 45% in size
[3] = molecular target: Retinaldehyde dehydrogenase 3 (Homo sapiens) (UniProt P47895); assay: qHTS for Inhibitors of the Aldehyde Dehydrogenase Family (ALDH1A3) Primary screen (AID 2061315)

Compound	Potency [1]	Potency [2]	Potency [3]
Cc1[nH]c2ccccc2c1CCNC(=O)c1cccs1	inactive	inactive	inactive
Cc1c(C(=O)Nc2ccc(N3CC(C)OC(C)C3)nc2)cccc1-c1ccc(OC(F)(F)F)cc1 (stereo not drawn)	inactive	inactive	inactive
O=C(N[C@@H]1CC[C@@H](c2cccc(F)c2F)CN(CC(F)(F)F)C1=O)N1CCC(n2c(=O)[nH]c3ncccc32)CC1	inactive	inactive	inactive
Cc1occc(=O)c1O[C@@H]1O[C@H](COC(=O)CC(C)(O)CC(=O)O)[C@@H](O)[C@H](O)[C@H]1O (stereo partly drawn)	inactive	–	inactive
CC(=O)NCc1cccc(OC[C@@H](O)CNCCc2ccc(NS(=O)(=O)c3ccccc3)cc2)c1	inactive	–	inactive
CCC(=O)N[C@@H]1Cc2ccccc2[C@H](c2ccccc2)C1	inactive	–	inactive
CC(C)C1NC(=O)C2CCCN2C1=O (stereo not drawn)	inactive	–	inactive
CS(=O)(=O)N(CC(=O)NCC1CC1)c1cc(C(F)(F)F)ccc1Cl	inactive	–	inactive
O=C(O)c1ccc(NC(=O)[C@H](CC2CCCC2)n2cnc(C(F)(F)F)c2)nc1	inactive	–	inactive
C=C1CCC2C(C)(C)CC(=O)CC2(C)C1CCC(C)CCO (stereo not drawn)	inactive	–	inactive
Cc1ccc(Cc2c(C)nc3nc(SCC(=O)NCCN4CCNCC4)nn3c2C)cc1	inactive	–	inactive
O=C(/C=C/c1ccc(O)cc1)N[C@@H](Cc1ccc(O)cc1)C(=O)O	inactive	–	inactive
O=C(CCCCCCCCC#CI)Oc1ccccc1	inactive	–	inactive
COc1cc(O)c([C@@H](CC(=O)N2CC(C)CC(C)C2)c2ccc3c(c2)OCO3)c(OC)c1 (stereo partly drawn)	inactive	–	inactive
Cc1ccc(Sc2cncc3sc(C(N)=O)cc23)cc1	inactive	–	inactive
CC(C)C1C(OC(=O)/C=C/c2ccccc2)CC2(C)OC2CCC2(C)OC2C1O (stereo not drawn)	inactive	–	inactive
CC(=O)O[C@@H]1CC[C@@]2(C)[C@H](CC[C@@H]3[C@@H]2C[C@H](OC(C)=O)[C@]2(C)[C@@H](C(C)=O)CC[C@@H]32)C1	inactive	–	inactive
C=CCC1=C[C@]2(OC)[C@H](C)[C@@H](c3ccc4c(c3)OCO4)O[C@]2(OC)CC1=O	inactive	–	inactive
C=C1CCC[C@]2(C)CC[C@@H](C(=C)C(=O)O)[C@H](O)[C@@H]12	inactive	–	inactive
COC(=O)CC(O)C1OC(c2ccccc2)C(O)C1O (stereo not drawn)	inactive	–	inactive

Compound	Potency [1]	Potency [2]	Potency [3]
CC1CCC2C(=CCC(O)C2(C)C)C1(C)Cc1c(O)cc(CO)c(C=O)c1O (stereo not drawn)	inactive	–	inactive
COc1ccc(C2(N(C)C(=O)c3ccc(NC(=O)c4ccco4)cc3)CCOCC2)cc1	inactive	–	inactive
C=CC(C)(C)C12CC3C(=O)NC(Cc4cnc[nH]4)C(=O)N3C1Nc1ccccc12 (stereo not drawn)	inactive	–	inactive
CC(=O)OCC1OC(O[C@H]2CC[C@]34C[C@]35CC(O)[C@]3(C)[C@@H]([C@H](C)CC/C=C(\C)C(=O)O)C(O)C[C@@]3(C)C5CC[C@H]4C2(C)C)C(O)C(O)C1OC1OCC(O)C(O)C1O (stereo partly drawn)	inactive	–	inactive
COc1ccc(O[C@@H]2O[C@H](CO)[C@@H](O)[C@H](O)[C@H]2O)cc1OC	inactive	–	inactive
COc1c2c(c(C)c3c1C(=O)OC3)O[C@@]1(C)CCC3(C(C)(C)O)OC(=O)CC[C@]3(C)[C@H]1C2 (stereo partly drawn)	inactive	–	inactive
Cc1cc(O[C@@H]2O[C@H](COC(=O)CC(=O)O)[C@@H](O)[C@H](O)[C@H]2O)c(C(C)C)cc1O	inactive	–	inactive
C=C1C(O)CC2C(C(=O)O)=COC(O[C@@H]3O[C@H](COC(=O)c4ccc(O)cc4)[C@@H](O)[C@H](O)[C@H]3O)C12 (stereo partly drawn)	inactive	–	inactive
CC1(C)CC[C@]2(C(=O)O)CC[C@]3(C)C(=CCC4[C@@]5(C)CC[C@H](O[C@H]6O[C@H](C(=O)O)[C@@H](O)[C@H](O[C@@H]7O[C@H](CO)[C@H](O)[C@H](O)[C@H]7O)[C@H]6O)C(C)(C)C5CC[C@]43C)[C@@H]2C1 (stereo partly drawn)	inactive	–	inactive
COc1cc(C(C)=O)c(OC)c2c1OC(C)(C)C=C2	inactive	–	inactive
C=C1C(=O)O[C@@H]2C/C(C)=C\C(=O)/C=C(\C)[C@@H](OC(=O)/C(C)=C\C)[C@H](O)[C@@H]12	inactive	–	inactive
CC(=O)OCC1=C[C@H](O)[C@@H]2C(C(=O)O)=CO[C@@H](O[C@@H]3O[C@H](CO)[C@@H](O)[C@H](O)[C@H]3O)[C@H]12	inactive	–	inactive
CC[C@H](C)[C@@H]1NC(=O)[C@H](Cc2ccc(OC)cc2)NC(=O)CCCSC[C@@H](C(=O)N2CCC[C@H]2C(=O)N[C@@H](CC(C)C)C(=O)NCC(N)=O)NC(=O)[C@H](CC(N)=O)NC(=O)[C@H](CCC(N)=O)NC1=O (Y(Me)IQNCPLG-NH2; linker N-5 via X4)	inactive	–	inactive
C=C1C(=O)O[C@@H]2C[C@H](C)C3=CC(=O)[C@H](O)[C@@]3(C)C[C@H]12	inactive	–	inactive
O=C(CCCN1CC=C(n2c(=O)[nH]c3ccccc32)CC1)c1ccc(F)cc1	inactive	–	inactive
CC(=O)OCC1=C[C@@H]2OC(=O)C3=CO[C@@H](O[C@@H]4O[C@H](CO)[C@@H](O)[C@H](O)[C@H]4O)[C@H]1[C@@H]32	inactive	–	inactive
C=C1C(=O)O[C@@H]2/C=C(/C)CC3C=C(C[C@H](OC(=O)/C(C)=C\C)[C@@H]12)C(=O)O3 (stereo partly drawn)	inactive	–	inactive
CC(=O)C1(C)CCC2C3C=C(C)C4=CC(=O)CCC4(C)C3CCC21C (stereo not drawn)	inactive	–	inactive
CCN1C(C)(C)CC(Oc2ccc(C(=O)Nc3ccc(NC(=O)Nc4cc(C(C)(C)C)on4)cc3)nc2)CC1(C)C	inactive	–	inactive
C=C(C(=O)OC)[C@]12O[C@@](C)(CC[C@@]3(O)/C(=C\C)C(=O)O[C@]3(C)C[C@@H]1OC(=O)C(CO)CN1CCCC1C(=O)O)CC2=O (stereo partly drawn)	inactive	–	inactive
